Reference: PubChem BioAssay (Tox21)
Values joined by “and” are separate entries in the source; they are usually repeats but may differ in a detail not shown here. Equal entries are not always repeated. Results filed as inconclusive are left out. A call without a number means that no potency is given here. A structure can be active in one record and inactive in another. Active and inactive are the calls of the source. Unless noted, calls follow the shape of the dose curve; as a rule, active = well fitted curve in the direction sought with a large enough effect in the repeat runs; inconclusive = weak or mixed curves; inactive = no such curve, though single readings can be large; an effect the other way counts as inactive or inconclusive.

Columns and labels:
[1] = qHTS assay to identify small molecule antagonists of the glucocorticoid receptor (GR) signaling pathway - cell viability counter screen (AID 720693); also: nearly all actives have a fitted effect of over 55% in size
[2] = qHTS assay for identifying genotoxic compounds that show differential cytotoxicity against isogenic chicken DT40 cell lines with known DNA damage response pathways - wild type cell line (AID 743012); also: nearly all actives have a fitted effect of over 60% in size; also: potency is read from the fitted curve at half-maximal effect
In short: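 Viability by ATP luminescence (CellTiter-Glo, 30 min RT) after 40 h compound treatment at 37 C/5% CO2, using 300 parental DNA repair-proficient DT40 cells per well.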

[3] = qHTS assay for identifying genotoxic compounds that show differential cytotoxicity against isogenic chicken DT40 cell lines with known DNA damage response pathways - Rev3 mutant cell line (AID 743014); also: nearly all actives have a fitted effect of over 55% in size; also: potency is read from the fitted curve at half-maximal effect
[4] = qHTS assay for identifying genotoxic compounds that show differential cytotoxicity against isogenic chicken DT40 cell lines with known DNA damage response pathways - Rad54/Ku70 mutant cell line (AID 743015); also: nearly all actives have a fitted effect of over 60% in size; also: potency is read from the fitted curve at half-maximal effect
[5] = qHTS assay to identify small molecule antagonists of the androgen receptor (AR) signaling pathway - cell viability counter screen (AID 743033; also: nearly all actives have a fitted effect of over 45% in size)
[6] = target: Androgen receptor (Homo sapiens) (UniProt P10275); assay: qHTS assay to identify small molecule antagonists of the androgen receptor (AR) signaling pathway (AID 743035; active = well fitted inhibition curve with a large enough effect in the signal ratio in the repeat runs, not every such curve was filed as active; the % refers to the signal ratio)
Androgen receptor (Homo sapiens), sequence (P10275 whole entry, looked up): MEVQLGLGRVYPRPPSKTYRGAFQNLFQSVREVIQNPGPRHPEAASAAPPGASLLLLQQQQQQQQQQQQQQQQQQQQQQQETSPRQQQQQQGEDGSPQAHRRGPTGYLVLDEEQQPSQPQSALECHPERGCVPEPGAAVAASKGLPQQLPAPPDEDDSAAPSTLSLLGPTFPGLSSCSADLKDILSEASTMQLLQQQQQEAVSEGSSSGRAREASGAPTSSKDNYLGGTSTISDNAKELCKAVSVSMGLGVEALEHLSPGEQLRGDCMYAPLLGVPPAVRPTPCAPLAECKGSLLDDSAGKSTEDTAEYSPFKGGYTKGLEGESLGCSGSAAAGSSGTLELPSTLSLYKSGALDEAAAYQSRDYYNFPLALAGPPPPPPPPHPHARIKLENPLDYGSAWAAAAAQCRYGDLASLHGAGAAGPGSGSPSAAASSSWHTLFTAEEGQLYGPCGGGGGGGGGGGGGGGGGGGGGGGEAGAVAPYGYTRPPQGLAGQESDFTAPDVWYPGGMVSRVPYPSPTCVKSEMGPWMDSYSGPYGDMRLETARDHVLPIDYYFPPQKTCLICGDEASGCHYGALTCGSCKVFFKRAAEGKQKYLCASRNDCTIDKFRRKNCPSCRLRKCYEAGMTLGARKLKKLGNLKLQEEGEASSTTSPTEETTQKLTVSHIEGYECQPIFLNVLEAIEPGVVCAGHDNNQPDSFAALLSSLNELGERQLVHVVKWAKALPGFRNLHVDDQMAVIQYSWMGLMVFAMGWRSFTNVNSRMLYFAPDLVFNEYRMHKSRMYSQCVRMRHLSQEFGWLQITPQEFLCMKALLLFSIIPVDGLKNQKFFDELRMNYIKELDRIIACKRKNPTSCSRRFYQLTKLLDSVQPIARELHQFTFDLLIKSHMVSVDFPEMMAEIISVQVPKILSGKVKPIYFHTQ
In short: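 Antagonist mode: AR-bla HEK293 cells co-treated with test compounds and agonist R1881 for 16 h at 37C, 5% CO2. Beta-lactamase activity read as FRET fluorescence after 2 h room-temperature substrate loading.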

[7] = target: Androgen receptor (Homo sapiens) (UniProt P10275); assay: qHTS assay to identify small molecule agonists of the androgen receptor (AR) signaling pathway (AID 743036; active = well fitted activation curve with a large enough effect in the signal ratio in the repeat runs, with a control signal flat, not every such curve was filed as active; the % refers to the signal ratio)
In short: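 In this Tox21 qHTS, 2,000 HEK293 AR-bla cells per well were incubated with compounds for 16 h at 37C and 5% CO2. Fluorescence intensity was recorded 2 h after adding LiveBLAzer B/G FRET substrate at room temperature.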

[8] = target: Androgen receptor (Homo sapiens) (UniProt P10275); assay: qHTS assay to identify small molecule agonists of the androgen receptor (AR) signaling pathway using the MDA cell line (AID 743040; also: nearly all actives have a fitted effect of over 20% in size)
In short: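 Luciferase agonist assay: 16 h compound exposure at 37C without CO2 in MDA-kb2 AR-luc cells, whose MMTV promoter responds to both AR and GR. Luminescence measured after 30 min room-temperature incubation with ONE-Glo.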

[9] = qHTS assay to identify small molecule antagonists of the androgen receptor (AR) signaling pathway using the MDA cell line - cell viability counter screen (AID 743041; also: nearly all actives have a fitted effect of over 45% in size)
In short: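 Viability read by CellTiter-Fluor fluorescence in the same wells as the antagonist screen, added after 15.5 h of a 16 h, 37C exposure. Human breast carcinoma MDA-kb2 AR-luc cells, compounds co-dosed with agonist R1881.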

[10] = target: Androgen receptor (Homo sapiens) (UniProt P10275); assay: qHTS assay to identify small molecule antagonists of the androgen receptor (AR) signaling pathway using the MDA cell line (AID 743042; also: nearly all actives have a fitted effect of over 55% in size)
In short: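 Antagonist mode: compounds plus R1881 agonist added to MDA-kb2 AR-luc cells, incubated 16 h at 37C. Luciferase reporter luminescence quantified, with multiplexed CellTiter-Fluor readout for cell viability.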

Structure (SMILES) | Potency [1] | Potency [2] | Potency [3] | Potency [4] | outcome [5] | Potency [6] | outcome [7] | Potency [8] | Potency [9] | Potency [10]
C[C@]12CC[C@@H]3c4ccc(O)cc4C[C@@H](CCCCCCCCCS(=O)CCCC(F)(F)C(F)(F)F)[C@H]3[C@@H]1CC[C@@H]2O (stereo not given in full) | inactive | 8.41 µM (active) | 11.9 µM (active) and inactive | 6.68 µM (active) | inactive | inactive | inactive | inactive | inactive | inactive
O=c1c(-c2ccc(O)cc2)coc2cc(O)cc(O)c12 | inactive | 11.9 µM (active) and 30.6 µM (active) | 21.1 µM (active) and 53.5 µM (active) and 48.6 µM (active) | 11.9 µM (active) and 47.7 µM (active) and 27.3 µM (active) | inactive | – | – | inactive | inactive | inactive
CCCCCCCCCCCCCC(=O)OC(C)C | inactive | inactive | inactive | inactive | inactive | inactive | inactive | inactive | inactive | inactive
COCCOCCOC | inactive | inactive | inactive | inactive | inactive | inactive | inactive | inactive | inactive | inactive
CC(=O)CCC(C)C | inactive | inactive | inactive | inactive | inactive | – | – | – | inactive | –
CCCCCCCCCCCCCCCCCC(=O)OCC(O)CO (stereo not given) | inactive | inactive | inactive | inactive | inactive | – | – | – | inactive | –
CCc1cc(C(N)=S)ccn1 | inactive | inactive | inactive | inactive | inactive | – | – | – | inactive | –
C=CC(=O)NC(C)(C)CS(=O)(=O)O | inactive | inactive | inactive | inactive | inactive | – | – | – | inactive | –
COC(=O)C1CCC(C(=O)OC)CC1 (stereo not given) | inactive | inactive | inactive | inactive | inactive | – | – | – | inactive | –
COc1ccccc1NC(=O)CC(C)=O | inactive | inactive | inactive | inactive | inactive | – | – | – | inactive | –
CCOC(=O)C(C)(C)Oc1ccc(Cl)cc1 | inactive | inactive | inactive | inactive | inactive | – | – | – | inactive | –
Oc1cccc(O)c1 | inactive | inactive | inactive | inactive | inactive | – | – | – | inactive | –
C[C@]12C=CC(=O)C=C1CC[C@@H]1[C@@H]2C(=O)C[C@@]2(C)[C@H]1CC[C@]2(O)C(=O)CO | inactive | inactive | inactive and 4.86 µM (active) | inactive | inactive | – | – | – | inactive | –
CCCCC/C(C=O)=C\c1ccccc1 | inactive | inactive | inactive | inactive | inactive | – | – | – | inactive | –
C/C=C/c1ccc(O)c(OC)c1 | inactive | inactive | inactive | inactive | inactive | – | – | – | inactive | –
CC(C)CC(C)CC(O)CC(C)C (stereo not given) | inactive | inactive | inactive | inactive | inactive | – | – | – | inactive | –
